About 2,100 (0.62%) of roughly 340,000 compounds were called active.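 The calls were made as follows: active = first-screen hits whose inhibition reached a set limit at any dose in the follow-up dose series; inconclusive = inhibition above the set first-screen limit but never retested; inactive = the rest.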 The list is a sample of the results. Results with a measured potency or affinity are listed apart.
These compounds were tested against Rac GTPase-activating protein 1 (Homo sapiens) (UniProt Q9H0H5) (assay: blockers of MgcRacGAP-driven Rac1 GTP hydrolysis – biochemical, ADP Hunter fluorescence, primary and confirmatory, confirmation (AID 624330;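 also: fluorescence reports GDP produced by GAP-driven GTP hydrolysis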)). Conditions: MgcRacGAP-stimulated Rac1 GTP hydrolysis, at 30 µM, hits give high values, GST-tagged Rac1 F28L mutant substrate.
Sequence of Rac GTPase-activating protein 1 (Homo sapiens) (Q9H0H5 whole entry, looked up): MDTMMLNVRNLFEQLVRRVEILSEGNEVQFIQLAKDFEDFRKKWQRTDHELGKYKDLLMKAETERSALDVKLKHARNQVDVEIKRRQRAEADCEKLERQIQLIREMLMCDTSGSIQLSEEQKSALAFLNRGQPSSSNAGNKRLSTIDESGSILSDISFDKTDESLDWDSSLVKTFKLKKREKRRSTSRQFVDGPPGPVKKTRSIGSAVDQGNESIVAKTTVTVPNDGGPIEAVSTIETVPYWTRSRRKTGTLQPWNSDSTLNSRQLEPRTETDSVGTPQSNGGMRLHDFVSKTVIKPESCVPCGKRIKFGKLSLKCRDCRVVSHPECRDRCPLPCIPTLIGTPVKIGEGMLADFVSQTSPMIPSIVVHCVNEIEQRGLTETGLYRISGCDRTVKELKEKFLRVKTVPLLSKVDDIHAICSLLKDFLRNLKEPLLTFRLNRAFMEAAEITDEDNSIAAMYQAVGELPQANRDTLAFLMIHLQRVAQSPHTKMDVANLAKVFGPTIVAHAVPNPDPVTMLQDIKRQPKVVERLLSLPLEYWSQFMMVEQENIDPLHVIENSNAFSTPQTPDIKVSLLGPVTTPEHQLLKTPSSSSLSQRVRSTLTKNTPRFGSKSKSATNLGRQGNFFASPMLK

inhibition, inactive:
COc1ccc(-c2cc(-c3ccccc3)nc(N3CCCC3)n2)cc1OC 3.15%
Cc1cc(C)c(C)c(S(=O)(=O)NCCCN2CCCC2=O)c1C 5.47%
CC(C)(C)c1ccc(N2C(=O)CC(c3ccccc3)C2=O)cc1 (configuration not stated) 4.86%
Cc1nc(N2CCN(C(=O)c3ccco3)CC2)c(C#N)c2c1CCCC2 5.84%
COc1ccccc1C(=O)N1CCN(Cc2ccc3c(c2)OCO3)CC1 2.13%
CCOC(=O)N1CCN(Cc2ccc3c(c2)OCO3)CC1 11.9%
Cc1cc(C)cc(C(=O)N2CCN(Cc3ccc4c(c3)OCO4)CC2)c1 0.95%
COc1cc(C(=O)N2CCN(Cc3ccc4c(c3)OCO4)CC2)cc(OC)c1OC 13.3%
COc1cccc(C(=O)N2CCN(Cc3ccccc3Br)CC2)c1 21.5%
CCOCC(=O)N1CCN(Cc2ccc3c(c2)OCO3)CC1 -16%
COc1cccc(C(=O)N2CCN(Cc3ccc4c(c3)OCO4)CC2)c1OC 9.39%
COc1cc(OC)cc(C(=O)N2CCN(Cc3ccccc3C(F)(F)F)CC2)c1 11.6%
Cc1ccccc1NC(=O)N1CCCC1C(=O)NCc1cccs1 (configuration not stated) 11.4%
CC(=O)Nc1ccc(CN2CCc3c([nH]c4ccccc34)C2C(C)(C)C)cc1 (configuration not stated) 6.78%
CCCc1n[nH]c2c1/C(=N/O)CC(c1ccccc1)C2 (configuration not stated) 12.8%
COc1cc(C)c(S(=O)(=O)N2CCCC2)cc1C 4.75%
CN(Cc1ccccc1)C(=O)COC(=O)c1ccc(S(=O)(=O)N(C)C)cc1 9.46%
O=C1C=C(c2ccccc2)C(O)(c2ccccc2)C1 (configuration not stated) 4.42%
CC1CN(C(=O)CS(=O)(=O)Cc2ccc(Cl)cc2)CC(C)O1 (configuration not stated) 6.85%
O=C(/C=C/Nc1ccc(F)cc1)c1ccc(Oc2ncccn2)cc1 10.5%
CCCCNS(=O)(=O)c1ccc2nc(SCC(=O)Nc3sccc3C#N)[nH]c2c1 4.59%
COC(=O)C1CCN(C(=O)Cc2ccc(OC)c(OC)c2)CC1 -0.01%
COc1ccc(Cc2nnc(NC(=O)Cc3cccs3)s2)cc1OC 4.75%
O=C(Cc1cccs1)Nc1nnc(Cc2ccccc2)s1 22.3%
CC1=NNC(=O)C1CC(=O)N/N=C(\C)c1cccs1 (configuration not stated) 3.05%
O=C(CCN1C(=O)c2cccc3cccc(c23)C1=O)Nc1ccccc1 2.77%
C=CCN1C(=O)CSC1=Nc1ccc(C(=O)O)cc1 6.53%
C=CCN1C(=O)CSC1=Nc1cccc(O)c1 3.76%
COc1ccc(N=C2SCC(=O)N2c2ccc(OC)cc2)cc1 -0.28%
CN1C(=O)CSC1=Nc1ccc(F)cc1 4.45%
O=C(NCCN1C(=O)S/C(=C\c2ccccc2Cl)C1=O)C1=COCCO1 3.87%
COc1cc2c(cc1OC)C(C)N(C(=S)Nc1ccccc1)CC2 (configuration not stated) 7.46%
NC(c1ccncc1)c1ccc(Cl)cc1 (configuration not stated) 13.9%
O=C(O)c1cccc(N2CCCC2)c1 15.6%
O=C(O)c1cccc(N2CCCC2=O)c1 5.07%
COC(=O)c1cccc(N2CCCC2=O)c1 9.18%
COC(=O)c1cccc(N2C(=O)c3ccccc3S2(=O)=O)c1 0.68%
CCCN(CCC)Cc1c(C(=O)N/N=C/CCc2ccccc2)nnn1-c1nonc1N 11.3%
Nc1ncc2c(n1)CCN(c1ccc([N+](=O)[O-])cc1)C2 7.74%
CC[C@H](C)[C@@H](C(=O)N1CCNCC1)n1cc([C@@H](N)CC(C)C)nn1 0.32%
CN(C)c1ccc(/C=N/Nc2cccc(C(=O)O)c2)cc1 -3.06%
O=C(O)c1cccc(N/N=C/c2ccc(-c3ccccc3)cc2)c1 -7.28%
O=C(O)c1cccc(N/N=C/c2cccc3ccccc23)c1 8.13%
CC(C)(C)c1ccc(/C=N/Nc2cccc(C(=O)O)c2)cc1 6.23%
Cc1ccsc1/C=N/NC(=O)Nc1ccccc1 1.94%
O=C(O)c1cccc(N/N=C/c2cn(-c3ccccc3)nc2-c2cccs2)c1 3.09%
Cc1ccc(NC(=O)CN2C(=O)NC3(CCc4ccccc43)C2=O)cc1 (configuration not stated) -6.82%
CC(=O)c1ccc(NC(=O)CN2C(=O)NC3(CCc4ccccc43)C2=O)cc1 (configuration not stated) 1.63%
CCOc1cccc(NC(=O)c2ccc(S(=O)(=O)N3CCCC3)cc2)c1 3.15%
O=S(=O)(c1ccccc1)c1nc(-c2ccco2)oc1NCCCN1CCOCC1 8.7%
O=C(/C=C/c1ccc(Cl)cc1Cl)Nc1cccc(S(=O)(=O)NC2=NCCCCC2)c1 5.67%
Nc1cc(Cl)ccc1Oc1ccc(Cl)cc1 0.58%
Nc1cc(Cl)ccc1Oc1ccccc1 11.6%
COc1ccc(C(=O)COC(=O)CNC(=O)c2ccccc2)cc1F 4.02%
CCOC(=O)c1cnc(SCC(=O)Nc2cc(OC)ccc2OC)nc1N 3.73%
CSCCC(NC(=O)c1ccccc1Cl)C(=O)NCc1ccncc1 (configuration not stated) 6.71%
CC1CCCN(CCOc2ccc(Br)cc2)C1 (configuration not stated) 12%
CC1CCCN(CCCOc2ccccc2-c2ccccc2)C1 (configuration not stated) 18.1%
O=C(/C=C/c1ccco1)NCC1CCCO1 (configuration not stated) 19.1%
CC(C)(C)C(=O)Cn1c(=O)n(-c2ccc(F)cc2F)c(=O)c2sccc21 13.1%
CNC(=S)N1N=C(c2ccc(C)cc2)CC1c1ccc(OC)c(OC)c1 (configuration not stated) 2.99%
CC(=O)C[C@H]1c2cc(C(F)(F)F)ccc2S(=O)(=O)N1c1ccc(N(C)C)cc1 16.3%
COC(=O)C[C@H]1c2cc(F)ccc2S(=O)(=O)N1c1ccc(N(C)C)cc1 22.8%
COc1ccc(-n2ncc3c2CC(C)(C)CC3NC(=O)CCn2cncn2)cc1 (configuration not stated) 4.79%
COc1ccc(-n2c(=O)c3c(C)c(C)sc3n(Cc3cccc(F)c3)c2=O)c(OC)c1 9.42%
Cc1cccc(NC(=O)CC(C)(C)C)c1 5.55%
CC(=O)Nc1ccc(NC(=O)Nc2ccccc2)cc1 -3.27%
CC(=O)Nc1ccccc1 3.65%
CC(C)(C)CC(=O)Nc1ccc(C(N)=O)cc1 5.87%
CC(=O)Nc1ccc(NS(=O)(=O)c2ccccc2)cc1 5.08%
Cc1ccc(S(=O)(=O)Nc2ccc(Nc3ccccc3)cc2)cc1 24.2%
CC(=O)Nc1cccc(NC(=O)c2ccccc2OCc2ccccc2)c1 9.89%
O=C(Nc1ccccc1)c1ccccc1OCc1ccc(F)cc1 13.5%
COc1cc(-c2ccccc2)[nH]c(=S)n1 9.57%
CC(Sc1nc(=O)cc(N)n1CCc1ccccc1)C(=O)NCc1ccccc1 (configuration not stated) 3.88%
COc1cccc(NC=C2C(=O)OC(C)(C)OC2=O)c1 6.91%
Cc1cc(C(=O)NNC(=S)NCC2CCCO2)cs1 (configuration not stated) 9.6%
COc1ccc2c(CC(=O)Nc3nc(C)cs3)coc2c1 7.58%
Cc1ccc(C(=O)N(CC(=O)Nc2ccc(Cl)c(Cl)c2)Cc2ccco2)cc1 2.86%
O=C(CSc1nc(C(F)(F)F)cc(=O)[nH]1)N1CCCCCC1 -0.68%
CC(C)Cn1c(SCC(=O)c2ccc(Cl)s2)nnc1-c1ccco1 11.6%
CC1CC(C)CN(c2cc(=O)n(Cc3ccc(F)cc3)c(=O)[nH]2)C1 (configuration not stated) 6.97%
COc1ccc(NC(=O)CN(C)S(=O)(=O)c2cccs2)cc1 16%
CCOC(=O)c1nn(-c2ccccc2F)c(-c2ccccc2)c1C(=O)c1ccccc1 5.32%
CC(=O)c1ccc(NC(=O)C(C)OC(=O)COc2ccc(C#N)cc2)cc1 (configuration not stated) 3.94%
O=C(Nc1ccc(Nc2ccccc2)cc1)C(Cl)Cl 25.5%
O=C(O)c1ccccc1C(=O)Nc1ccccc1 -1.51%
O=C(O)c1ccccc1-c1ccccc1C(=O)Nc1ccccc1 8.32%
CC(C)C(=O)Nc1ccc(C(=O)c2ccccc2)cc1 4.76%
O=C(O)c1ccccc1C(=O)Nc1ccc(Br)c(C(F)(F)F)c1 8.86%
CC(OC(=O)COc1ccc(Nc2ccccc2)cc1)C(=O)N(C)c1ccccc1 (configuration not stated) 24.6%
Cc1cccc(NC(=O)c2ccccc2C(=O)O)c1 3.78%
Cc1cccc(NS(=O)(=O)c2cccc(C(=O)N3CCCCCC3)c2)c1 7.68%
CCOc1ccc(NC(=O)c2cccs2)c([N+](=O)[O-])c1 9.62%
COc1ccc(COC(=O)N/N=C/c2cccs2)cc1 0.62%
Cc1ccc(/C=C2/SC(=S)N(CCCC(=O)Nc3cc([N+](=O)[O-])ccc3O)C2=O)cc1 3.56%
CCN(CC)CCNS(=O)(=O)c1ccc(Cl)cc1 5.79%
Cc1cc2ncn(-c3ncnc4sc(C)c(C)c34)c2cc1C 6.72%
CC1CCN(C(=O)c2nc[nH]c2C(=O)O[C@H](C)c2ccccc2)CC1 9.03%
O=C(Nc1ccccc1)C1CCCCC1 -3.44%
Oc1ccc(NCc2cccc(OCc3ccccc3)c2)cc1 9.79%
CCCC(=O)Nc1ccc(Nc2ccccc2)cc1 22.6%
CC(=O)Nc1ccc(S(=O)(=O)Nc2nc3ccccc3nc2Nc2ccc(O)c(C(=O)O)c2)cc1 9.87%
CC(C)CC(=O)Nc1ccc(Nc2ccccc2)cc1 22.4%
O=C(Nc1ccccc1)c1ccc(NC(=O)C2CC2)cc1 3.78%
Oc1ccc(NCc2cccc(OCc3ccc(F)cc3)c2)cc1 3.64%
CC(=O)Nc1ccc(S(=O)(=O)Nc2nc3ccccc3nc2Nc2ccccc2)cc1 4.86%

Reference: PubChem BioAssay AID624330 (Southern Research Specialized Biocontainment Screening …, 2012)
